Cruzain noTriton – cruzain (T. cruzi) inhibition without detergent; P25779; purified cruzain, Z-FR-AMC fluorescence, no detergent; Potency, µM, without a hit: max response, negative = inhibition, actives largely listed as inhibitors; 200,000 compounds, 2.3% hits;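 further: plate controls were enzyme without inhibitor for no effect and buffer without enzyme for full effect; nearly all actives have a fitted effect of over 40% in size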
Target sequence (P25779 123-467 limits assumed): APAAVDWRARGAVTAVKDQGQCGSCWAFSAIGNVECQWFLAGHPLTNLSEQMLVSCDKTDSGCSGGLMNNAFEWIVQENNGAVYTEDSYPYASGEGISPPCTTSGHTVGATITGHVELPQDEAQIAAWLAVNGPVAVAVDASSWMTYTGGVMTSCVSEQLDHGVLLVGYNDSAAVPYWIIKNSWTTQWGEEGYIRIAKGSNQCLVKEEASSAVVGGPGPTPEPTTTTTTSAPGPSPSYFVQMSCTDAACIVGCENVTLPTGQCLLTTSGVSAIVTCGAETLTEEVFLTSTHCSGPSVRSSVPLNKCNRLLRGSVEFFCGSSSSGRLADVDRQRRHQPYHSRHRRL
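Purified cruzain at 1.5 nM, pre-incubated 15 min with compound at room temperature in 100 mM sodium acetate pH 5.5, 5 mM DTT, 0.00005% Triton X-100. Reaction started with 2 uM Z-FR-AMC; AMC fluorescence increase over 60 s gives rate.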
Cruzain Triton – cruzain (T. cruzi) inhibition with detergent | 200,000 compounds, 0.43% hits | purified cruzain, Z-FR-AMC fluorescence, 0.01% Triton | Potency, µM, without a hit: max response, negative = inhibition, usual class: inhibitors;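 further: plate controls were neutral wells for no effect and buffer without enzyme for full effect; nearly all actives have a fitted effect of over 40% in size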
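Cruzain (1.5 nM) preincubated 15 min at RT with compound in 100 mM sodium acetate pH 5.5, 5 mM DTT, 0.01% Triton X-100. Reaction started with 2 uM Z-FR-AMC; AMC fluorescence (ex 360/em 450 nm) change over 60 s gave rate.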
The depositor's hits bear a star. Compounds with a hit are over-represented: about 2.4% of the library has one in this group of screens. The call rests on the fitted dose curve; in most records, active means well fitted curve in the direction sought with a large enough effect; inconclusive means small, poorly fitted or top-dose-only effect, or another doubt; inactive means no such curve, though single readings can be large; an effect the other way counts as inactive or inconclusive. Potency means the concentration at half of the fitted maximal effect.

Cc1ccn2c(=O)c(C(=O)NC(C)c3ccccc3)c(O)nc2c1 (stereo not drawn) was read as Cruzain noTriton 4% and Cruzain Triton 0%.
CCN(CC)c1ccc(/C=C2\CCC(/C=C(\C#N)C(=O)Nc3ccccc3F)=C2N2CCOCC2)cc1 was read as Cruzain noTriton inconclusive and Cruzain Triton -2%.
Screening N#Cc1c(NC(=O)CSc2nc3c(c(C(F)(F)F)n2)CCc2ccccc2-3)sc2c1CCCC2 returned Cruzain noTriton 7.9µM* and Cruzain Triton -3%.
Screening CC(=O)c1ccc(N2CCN(C(=O)C3CCN(S(=O)(=O)c4c(C)noc4/C=C/c4ccccc4F)CC3)CC2)cc1 returned Cruzain noTriton -12% and Cruzain Triton -4%.
Screening O=C(Cn1c(=O)oc2cc(S(=O)(=O)N3CCCCCC3)ccc21)Nc1ccc(F)cc1F returned Cruzain noTriton inconclusive and Cruzain Triton -6%.
O=C(CNC(c1ccccc1)c1ccccc1)Nc1cc([N+](=O)[O-])ccc1Cl was read as Cruzain noTriton 25µM* and Cruzain Triton -7%.
`COc1ccccc1Nc1nc(C)nc(N)c1S(=O)(=O)c1ccccc1` gave Cruzain noTriton -12% and Cruzain Triton -3%.
CCOc1cc(/C=C(/C#N)C(=O)Nc2ccc(O)cc2)cc(Br)c1O was read as Cruzain noTriton -13% and Cruzain Triton -2%.
`COc1cc2cc(CNc3ccc(C)cc3)c(=O)n(CC(=O)Nc3ccc(F)cc3F)c2cc1OC` gave Cruzain noTriton 11% and Cruzain Triton -3%.
Screening CCn1c(CCCNC(=O)c2ccc(F)cc2)nc2ccccc21 returned Cruzain noTriton -7% and Cruzain Triton 5%.
For COc1ccc(-c2cc(C(=O)Nc3ccccc3SC)no2)cc1 the results were Cruzain noTriton 5µM* and Cruzain Triton 4%.
For Cc1ccc(OC/C(O)=C(\C#N)c2nc3ccccc3s2)cc1 the results were Cruzain noTriton 20µM* and Cruzain Triton -3%.
`Cc1cccc(OCC(=O)Nc2cccc(-c3nnc(-c4ccccc4)o3)c2)c1C` gave Cruzain noTriton 25µM* and Cruzain Triton 0%.
Screening Cc1ccc2oc3c(c(=O)c2c1)C(c1cccc(Br)c1)N(Cc1ccco1)C3=O (stereo not drawn) returned Cruzain noTriton 25µM* and Cruzain Triton 7%.
O=C(CCCc1ccccc1)NC1CC(=O)N(c2ccc(Cl)cc2)C1 (stereo not drawn) was read as Cruzain noTriton -2% and Cruzain Triton -3%.
`CC(C)=CC1C(CO)C1(C)C` (stereo not drawn) gave Cruzain noTriton 1% and Cruzain Triton 5%.
`O=S(=O)(CCc1ccccc1)c1nc2ccccc2s1` gave Cruzain noTriton -1% and Cruzain Triton 0%.
For Cc1nn(C(C)(C)C)c(OC(=O)c2ccc3c(c2)OCO3)c1S(=O)(=O)c1ccccc1 the results were Cruzain noTriton 7% and Cruzain Triton -6%.
COc1ccc(-c2sc(NC(=O)c3ccc(C)cc3)nc2-c2ccc([N+](=O)[O-])cc2)cc1 was read as Cruzain noTriton 4µM* and Cruzain Triton -5%.
`Cc1ccc(NS(=O)(=O)c2cc([N+](=O)[O-])ccc2NNC(=S)Nc2cccc(Cl)c2)c(C)c1` gave Cruzain noTriton -22% and Cruzain Triton 20µM*.
`CC(C)n1c(=N)c(C(=O)NCc2ccccc2)cc2c(=O)n3ccccc3nc21` gave Cruzain noTriton 16% and Cruzain Triton -5%.
CCCN(CCC)S(=O)(=O)c1ccc2c(c1)N(CC(=O)NC(C)c1ccccc1)C(=O)CS2 (stereo not drawn) was read as Cruzain noTriton 15% and Cruzain Triton 0%.
For COc1ccc(C(=O)N2CCC3(CCCN(Cc4ccccc4OC)C3)CC2)cc1 the results were Cruzain noTriton -9% and Cruzain Triton 3%.
CCOC(=O)Nc1ccc2c(c1)Nc1ccccc1S2 was read as Cruzain noTriton 25µM* and Cruzain Triton -11%.
`O=C(CNc1cccc2ccccc12)N/N=C/C(Br)=C/c1ccccc1` gave Cruzain noTriton -26% and Cruzain Triton -7%.
Screening O=C(c1cc(-c2cccnc2)nc2ccccc12)N1CCCc2ccccc21 returned Cruzain noTriton -9% and Cruzain Triton -10%.
Screening COc1ccc(-c2csc(NC(=O)c3ccccc3NS(=O)(=O)c3ccc(C)cc3)n2)cc1 returned Cruzain noTriton inconclusive and Cruzain Triton -14%.
Screening N=c1ccn2c(n1)OCC1C2O[C@@H](O)[C@H]1O (stereo partly drawn) returned Cruzain noTriton -5% and Cruzain Triton 6%.
Screening [O-]/C(=C(\C(=S)Nc1cccc2ccccc12)[n+]1ccccc1)c1ccc(Cl)s1 returned Cruzain noTriton 7.9µM* and Cruzain Triton -14%.
O=C(Cn1cc(C(=O)c2ccccc2)c(=O)c2cc3c(cc21)OCCO3)Nc1ccc(F)c(F)c1 was read as Cruzain noTriton 9% and Cruzain Triton -5%.
`N#C/C(=C\c1ccc(OCc2ccc(Cl)cc2Cl)cc1)c1nc2ccccc2[nH]1` gave Cruzain noTriton -11% and Cruzain Triton 2%.
For CCCNC(=O)C1CCC(Cn2c(=O)c3sccc3n(CC(=O)NCc3ccccc3)c2=O)CC1 (stereo not drawn) the results were Cruzain noTriton 11% and Cruzain Triton 0%.

Screening data deposited in PubChem by National Center for Advancing Translational Sciences (NCATS).
